Reference: PubChem BioAssay AID1259415 (National Center for Advancing Translational Sciences (NCATS), 2018)
Out of some 410,000 compounds screened, about 18,000 (4.4%) were called active. Another 7% or so got no clear call; they are omitted. The full list was thinned out, with actives kept by preference. Values without a mark were called inactive. No stated cut-off is given here; in the data, active means activity change below about -60%; inconclusive means no clear call, values can overlap the other calls; inactive means above about -39%.

assay: qHTS Assay for inhibitors of the human cytomegalovirus (HCMV); settings: HFF cells, HCMV-luciferase reporter, 72 h; at 57.5 µM; stronger effect = lower value
Method in brief: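 Two-dose cell screen: HFF monolayers treated with compounds and infected with luciferase-expressing HCMV at 1 PFU/cell, 72 h at 37C, then lysed for luciferase measurement.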
On the % scale 0 is the no-effect control and ±100 the full control effect.

SMILES | activity change, negative = inhibition
COc1ccc(S(=O)(=O)N2CCN(CC(=O)N3CCOCC3)CC2)cc1OC | 4.11%
Cc1cc(C)cc(-n2ccnc2SCC(=O)Nc2nc3ccccc3s2)c1 | -5.53%
Cn1c(=O)n(C)c(=O)n(CC(=O)N2CCCCC2)c1=O | 32.3%
Cc1cc(C)nc(NS(=O)(=O)c2ccc(NC(=O)c3cc(=O)c4ccc(C)c(C)c4o3)cc2)n1 | -4.22%
CC(C)CCOc1ccc(C(=O)C[N+]2(C)CCOCC2)cc1 | -4.43%
COc1cc(OC)cc(-c2nc3ccccc3c(=O)n2NC(=O)c2cccnc2Cl)c1 | -24.5%
COc1ccc2c(c1)CC[C@@H]1[C@@H]2CC[C@]2(C)C(=O)CC[C@@H]12 | -18.8%
c1ccc(Cn2nnc3c(NCC4CC4)ncnc32)cc1 | 30.2%
CC(=O)C[C@@H](O)CC(=O)[C@H]1OC(=O)CCCCCCc2ccccc21 | 6.44%
C=CCn1c(C)cc(C2=NNC(=NCC)SC2)c1C | -99.5% (active)
O=C1C=C(c2ccnc3cc(Cl)ccc23)C[C@@H](c2ccc3c(c2)OCO3)C1 | -66.7% (active)
Cc1ccccc1-c1n[nH]c(=S)n1/N=C/c1ccc(-c2ccccc2Br)o1 | -88.9% (active)
O=C(C1CCN(Cc2ccc(Cl)cc2)CC1)N1CCN(Cc2ccc3c(c2)OCO3)CC1 | -63% (active)
CCCNC(=O)c1nnc2n1CCN(C(=O)c1ccccc1OC)C2 | -9.02%
COCc1c(C(=O)N/N=C/C2CC=CCC2)nnn1-c1nonc1N (stereo not given) | 65.4%
C[C@H](CO)N1C[C@H](C)[C@H](CN(C)CC2CC2)Oc2ccc(NC(=O)CCN3CCOCC3)cc2C1=O | -26.7%
NS(=O)(=O)c1ccc(NC(=O)COc2ccc(S(=O)(=O)NC3CCCCC3)cc2)cc1 | 15.5%
O=C(CCN1CCCO1)N1CCCC(N2CCN(c3cccc(C(F)(F)F)c3)CC2)C1 (stereo not given) | 69.3%
O=C(NCc1ccc(F)cc1)c1ccc2nc(N3CCCCC3)sc2c1 | 65.5%
CCOC(=O)c1c(-c2cccc(N)c2)cn2ccccc12 | 17.2%
CN(C)c1ccc(C(CNS(=O)(=O)c2cc(F)ccc2F)N2CCOCC2)cc1 (stereo not given) | -0.38%
CC(=O)Nc1cccc(NC(=O)CSc2cn(CC(=O)N3CCCC3)c3ccccc23)c1 | -3.21%
CCOc1ccc(N(CC)S(=O)(=O)N2CCCC(C(=O)NCc3ccc(SC)cc3)C2)cc1 (stereo not given) | -31%

SMILES | activity change, negative = inhibition
O=C1C=C(NCCNc2c(F)c(F)c(CO)c(F)c2F)CCC1 | 74.7%
CC(C)(C)OC(=O)C[C@H]1C/C=C\C[C@@H](CC(=O)N[C@H](CO)Cc2ccccc2)C(=O)NC[C@@H](c2ccccc2)OC1=O | -8.79%
O=C(OCc1cc(=O)n2nc(C3CC3)sc2n1)c1ccccc1Cl | -5.87%
COc1ccc(-c2nc(Cn3c(=O)cc(C)c4c(C)nn(-c5ccccc5)c43)c(C)o2)cc1OC | 18.8%
O=C(NCc1cccnc1)c1ccc(CS(=O)(=O)c2ccc(Br)cc2)o1 | -24.5%
COc1ccc(-c2nc(SCC(=O)N3CCCCC3C)n[nH]2)cc1 (stereo not given) | 1.78%
COc1cccc(CNCCSc2nnnn2C)c1OCc1ccccc1Cl | -75.4% (active)
c1ccc2c(CSCc3nc4ccccc4[nH]3)cccc2c1 | -92.5% (active)
Cc1cc(NC(=O)c2ccc(-c3ccc(Cl)cc3)o2)cc(-c2nc3ncccc3o2)c1O | 5.53%
CC(C)OCCCn1c(SCC(=O)c2ccccc2)nc2c(sc3ccccc32)c1=O | -3.18%
Cn1c(=O)[nH]c(=O)c2c1nc(NCCc1ccccc1)n2Cc1ccc(F)cc1 | 26.5%
COC(=O)c1ccc(NC(=O)CCc2c(C)nc3c(c(C)nn3-c3ccc(C)cc3)c2C)cc1 | -19.7%
CC1(c2nnc(Cc3ccccc3)o2)CC(c2ccccc2F)=NO1 (stereo not given) | 4.15%
CC1=NN(C(=O)c2ccc(Br)cc2)C(O)(c2ccccc2)C1 (stereo not given) | -17.6%
Cc1ccn(-c2cccc(-n3ccc(C)n3)n2)n1 | 65.3%
COc1ccc(-n2c(SCC(N)=O)nc3c(oc4ccccc43)c2=O)cc1 | -15.1%
Fc1ccc(CN2CCc3nc(Nc4ccccc4)ncc3C2)cc1F | -18.4%
COc1ccc(NC(=S)NCC2CCN(c3ccc(OC)cc3)C2)cc1 (stereo not given) | -63.2% (active)
O=C(NN=Cc1ccccc1O)NN=Cc1ccccc1O | -96.4% (active)
COc1ccc(SSc2ccc(OC)cc2C(=O)O)c(C(=O)O)c1 | 4.79%
O=C(NC1(C(F)(F)F)N=C(c2ccccc2)N(C2CCCCC2)C1=O)c1ccccc1F (stereo not given) | -18.3%
Cn1c(=O)c2c(SCC(=O)NCC3CCCO3)nc(-c3ccccc3F)nc2n(C)c1=O (stereo not given) | -4.16%
CC1(C(=O)O)CCN1C(=O)/C=C/c1ccccc1 (stereo not given) | -1.81%

SMILES | activity change, negative = inhibition
Cc1ccc(CSc2nc3ccsc3c(=O)n2CCC(C)C)cc1 | -15.8%
CC1(C)CC(=O)C=C(c2ccc3ncccc3c2)C1 | -83.3% (active)
Cc1ccc(S(=O)(=O)Nc2ccc3ncccc3c2)cc1 | -97.8% (active)
CCOC(=O)c1scc(-c2ccc(C)cc2)c1S(=O)(=O)Nc1cc(C)ccc1C | -16.6%
O=C(CN1CCSc2ccccc21)N1CCN(c2ccccc2)CC1 | -1.62%
COc1ccc(C(=O)OCC(=O)NCC2CCCO2)cc1[N+](=O)[O-] (stereo not given) | 15.2%
O=C(COc1ccc(Br)cc1)OCC(=O)c1ccc[nH]1 | 42.3%
CCN(C(=O)c1ccc(Br)cc1)c1ccccc1 | 7.23%
O=C(CSc1cccc2cccnc12)N/N=C/c1cccnc1 | -101% (active)
Cc1oc2ncnc(N3CCOCC3)c2c1C(=O)NCCc1ccccc1 | -27.7%
O=C(COC(=O)Cc1ccccc1F)NCCc1ccccc1 | 106%
COc1ccc(Cc2nc3ccc(C(=O)NCc4ccccc4Cl)cc3o2)cc1 | -18%
COC(=O)c1c(NC(=O)C(C)Oc2ccc(Cl)c(C)c2)sc(C)c1C (stereo not given) | 24.4%
O=C(NCCCN1CCCC1=O)c1cccc(S(=O)(=O)NCc2ccccc2)c1 | 0.765%
CCSc1nsc(NC(=O)Nc2cccc(C(C)=O)c2)n1 | -74.9% (active)
Cc1cc(C)cc(NC(=O)CSc2oc(-c3ccccc3)nc2S(=O)(=O)c2ccc(Cl)cc2)c1 | -2.05%
COc1ccc(N2C(=O)C(CC(=O)Nc3ccccc3)N(Cc3ccc(OC)c(OC)c3)C2=O)cc1 (stereo not given) | 38.3%
CCc1nn(CC(=O)Nc2cccc(C)c2C)c(=O)c2cc3sccc3n12 | -1.56%
CCc1ccc(NC(=O)CN2C(=O)CCSc3ccc(S(=O)(=O)N4CCCC4)cc32)cc1 | 14.8%
CCOc1cc(-c2cc(-c3ccc(NC(C)=O)cc3)nc(N)c2C#N)ccc1O | -70.4% (active)
CCCN(CCC)c1c([N+](=O)[O-])c(=O)oc2ccccc12 | -7.74%
Cc1c(C#N)c(NC(=O)c2ccccc2)n(Cc2ccccc2)c1C | -33.4%
CC(=O)c1ccccc1OCc1ccc(C(=O)c2ccccc2)cc1 | -23.4%

SMILES | activity change, negative = inhibition
Cc1ccc(/C=C/C(=O)Nc2ccc([N+](=O)[O-])c(NC(=O)/C=C/c3ccc(C)o3)c2)o1 | -77% (active)
COc1cccc(C(=O)NCC(=O)OCc2cc(=O)n3ccsc3n2)c1 | 8.23%
CNS(=O)(=O)c1ccc(C(=O)NCC(=O)NCCc2ccc3c(c2)OCCO3)cc1 | -5.01%
COc1ccc(-n2c(=O)c3sc4ccccc4c3n(CC(=O)Nc3cccc(C)c3)c2=O)cc1 | 11.4%
COc1cccc(CNC(=O)CCc2nc(-c3ccc(C)cc3)no2)c1 | 9.74%
COc1cc(C2c3cc4c(cc3C(O)C3COC(=O)C23)OCO4)cc(OC)c1OC (stereo not given) | -89.9% (active)
N#Cc1ccc(C2=CC(=O)C[C@H](c3ccc(Cl)cc3)C2)cc1 | 10.5%
O=C(Nc1cccc(Cl)c1N1CCOCC1)c1cccnc1 | -21.6%
Cc1ccc(-c2cn3cc([N+](=O)[O-])ccc3n2)cc1 | -89.1% (active)
CCOc1cccc(CC(=O)N2CCc3c([nH]c4ccccc34)C2c2ccc(F)cc2)c1OCC (stereo not given) | -33.4%
O=C(COc1cccnc1[N+](=O)[O-])Nc1ccc(Cl)cc1F | 9.57%
CC(=O)c1cccc(-c2cnc3c(NC=O)cc(-c4ccc(N5CCN(C)CC5)cc4)cn23)c1 | 19.8%
CC(Sc1nnc(C2CC2)n1C1CC1)C(=O)Nc1ccc(C(N)=O)cc1 (stereo not given) | 36.3%
CCC1CCC2(CC1)NC(=O)N(CC(=O)Nc1ccc(OC)cc1)C2=O (stereo not given) | -8.02%
CCC(=O)N1CCc2cc(CNC(=O)Nc3ccccc3Cl)ccc21 | 38.6%
O=C(COc1ccc(Cl)cc1)Nc1ccc(-c2nc3cc(Cl)ccc3o2)c(O)c1 | 71.6%
CC(C)NC(=O)c1nnc2n1CCN(C(=O)C1(c3ccc(Cl)cc3)CCCC1)C2 | -2.1%
CCN(CC)C(=O)CSc1nnc(C2CCCCC2)o1 | 18.8%
COc1ccc(Cl)cc1NC(=O)CSc1nc(-c2cccs2)cc(C(F)(F)F)n1 | -23.8%
CCN(Cc1nc2ccccc2c(=O)[nH]1)Cc1cc(=O)oc2cc(C)c(C)cc12 | 17.8%
CNS(=O)(=O)c1ccc2c(c1)[nH]c(=S)n2C | -5.5%
